These results are taken from PubChem BioAssay (Tox21).

Values joined by “and” are separate entries in the source; they are usually repeats but may differ in a detail not shown here. Equal entries are not always repeated. Inconclusive results are not listed. Where a call stands in place of a potency, no number is given. A structure can be active in one record and inactive in another. Active and inactive are the calls of the source. Calls come from the whole dose curve; as a rule, active = well fitted cell-killing curve with a large enough effect in the repeat runs; inconclusive = weak or mixed curves, or effect the other way; inactive = flat fitted curve, though single readings scatter.
Potency is the fitted concentration of half-maximal effect.

This experiment in a line: qHTS RealTime-Glo MT Cell Viability Assay in HEK293 cells - 8 hour (AID 1224887). Note: nearly all actives have a fitted effect of over 50% in size. Particulars: RealTime-Glo luminescence; series mostly up to 76.8 µM. The source says:
U.S. Tox21 Program National Center for Advancing Translational Sciences [NCATS] NIH Chemical Genomics Center [NCGC] U.S. Environmental Protection Agency [EPA] National Institutes of Environmental Health Sciences [NIEHS] National Toxicology Program [NTP] U.S. Food and Drug Administration [FDA] Tox21 Assay Overview: Measure of cell viability is critical in the cell-base assay. Analysis of cell viability is necessary for the characterization of cell responses to cytotoxic drugs and environmental stress. A RealTime-Glo MT Cell Viability Assay to monitor cell viability in real time of continues cell culture during 40 hours of compound treatment was used to screen Tox21 10K library compounds in Hek293 cells. The RealTime-Glo MT Cell Viability Assay is a nonlytic, homogeneous, bioluminescent method to measure cell viability in real time using a simple, plate-based method. The assay involves adding NanoLuc luciferase and a cell-permeant prosubstrate to cells in culture. Viable cells reduce the proprietary prosubstrate to generate a substrate for NanoLuc luciferase. This substrate diffuses from cells into the surrounding culture medium, where it is rapidly used by the NanoLuc Enzyme to produce a luminescent signal. The signal correlates with the number of viable cells, making the assay well suited for cytotoxicity studies.
Tox21 Assay Protocol Summary: The mixture of Hek293 cell suspension and reagents were dispensed at 600cells/6 ul/well in 1536-well tissue culture treated black solid bottom plates using a Multidrop dispenser. After the assay plates were incubated at a 37 C/5% CO2 incubator for 5 hours, 23 nL of compounds dissolved in DMSO, positive and negative controls was transferred to the assay plate by a pintool work station. The plates were incubated at 37 C for 40 hours. The luminescence intensity were measured at 0h, 8h, 16h, 24h, 32h and 40h time points using ViewLux plate reader during compound treatment.
Consider `Nc1ccc(-c2ccc(N)c(Cl)c2)cc1Cl`, for which the Potency was 24.5 µM (active).

As to `CCCCCCCCCCn1cc[n+](C)c1`, the Potency entry was “inactive and 1.74 µM (active)”.

Regarding `CC(=O)[O][Hg][c]1ccccc1`, the Potency was 433 nM (active) and 1.55 µM (active) and 425 nM (active).

In the case of `CC[N+]1(C)CCCC1`, the Potency entry is “inactive”.

For the molecule `Nc1ccccc1`, the Potency result is “inactive”.

As for `COP(=O)(OC)C(O)C(Cl)(Cl)Cl` (stereo not given), the Potency entry was “inactive”.

On to `CCCCn1cc[n+](C)c1`, for which the Potency entry is “inactive”.

Regarding `CCCCCCn1cc[n+](C)c1`, the Potency result was “inactive”.

In the case of `O=C(O)CC(O)(CC(=O)O)C(=O)O`, the Potency entry was “inactive”.

On to `O=[N+]([O-])O`, for which the Potency result is “inactive”.

Regarding `O=[N+]([O-])c1ccccc1O`, the Potency entry is “inactive”.

For the molecule `CCCCCC[n+]1ccccc1`, the Potency result was “inactive”.

As to `O=P1(N(CCCl)CCCl)NCCCO1` (stereo not given), the Potency result is “inactive”.

Consider `CCCCCCCCn1cc[n+](C)c1`, for which the Potency entry is “inactive”.

Regarding `CCNc1nc(Cl)nc(NCC)n1`, the Potency result was “inactive”.

Take `O=C(O)c1ccccc1O`: the Potency entry is “inactive”.

As to `Nc1ccc(Cl)cc1`, the Potency entry is “inactive”.

As to `CCC[N+]1(C)CCCC1`, the Potency result was “inactive”.

Take `O=c1[nH]c(=O)n(Cl)c(=O)n1Cl`: the Potency result was “inactive”.

Consider `O=C(O)COc1ccc(Cl)cc1Cl`, for which the Potency result is “inactive”.

Regarding `CCCC[N+]1(C)CCCC1`, the Potency result is “inactive”.

For `CCOP(=S)(OCC)Oc1ccc2c(C)c(Cl)c(=O)oc2c1`, the Potency was 12.4 µM (active) and 38.9 µM (active) and inactive.

As to `CCCCn1cc[n+](C)c1C`, the Potency entry is “inactive”.

Take `O=C(O)C(Cl)Cl`: the Potency entry was “inactive”.

Consider `CCCC[n+]1ccccc1`, for which the Potency result is “inactive”.

Consider `CCCC[N+]1(C)CCCCC1`, for which the Potency result was “inactive”.

Take `COCC(=O)N(c1c(C)cccc1C)C(C)C(=O)OC` (stereo not given): the Potency result was “inactive”.

`COP(=O)(OC)OC=C(Cl)Cl`: the Potency entry was “inactive”.

`CCCC[n+]1ccc(C)cc1`: the Potency was 30.7 µM (active) and inactive.

`O=C(O)CCl`: the Potency entry is “inactive”.

With `CCCn1cc[n+](C)c1`, the Potency result is “inactive”.

With `CCCCCCCCCCCCCC[P+](CCCCCC)(CCCCCC)CCCCCC`, the Potency is 12.4 µM (active) and 17.5 µM (active).

Regarding `Cc1cc(-c2ccc(N)c(C)c2)ccc1N`, the Potency entry was “inactive”.

For the molecule `COc1ccc(N)cc1`, the Potency entry is “inactive”.

Take `O=c1nc(O)n(Cl)c(=O)n1Cl`: the Potency entry is “inactive”.

Turning to `CCCCCCCCCCCCCCCCn1cc[n+](C)c1`, the Potency result is “inactive and 55.4 µM (active) and 55.1 µM (active)”.

Consider `CC[N+](CC)(CC)CC`, for which the Potency entry was “inactive”.

For the molecule `CC(Cl)(Cl)C(=O)O`, the Potency result is “inactive”.

For `Cc1cc(Cl)ccc1N`, the Potency entry is “inactive”.

Regarding `C1CCC(NC2CCCCC2)CC1`, the Potency result was “inactive”.
